Drawing on PMC7862700, “An all-to-all approach to the identification of sequence-specific readers for epigenetic DNA modifications on cytosine”, this text covers binding signal for five sequences.

Common to all, as to assay: DAPPL (digital affinity profiling via proximity ligation, sequencing); 10 mM Tris-HCl pH 7.5, 50 mM NaCl, 1 mM DTT, 4% glycerol, room temperature, 30 min; GST-TFs on glutathione beads, 16-mer random dsDNA library, 0.1% formaldehyde crosslink after washing; high values mean tight binding
Details in all cases: protein: recombinant; tags: N-terminal GST; dsDNA, one strand shown

For experiment [1], the target named is T1, EHF (Homo sapiens, UniProt Q9NZC4 1-300).
T1 sequence: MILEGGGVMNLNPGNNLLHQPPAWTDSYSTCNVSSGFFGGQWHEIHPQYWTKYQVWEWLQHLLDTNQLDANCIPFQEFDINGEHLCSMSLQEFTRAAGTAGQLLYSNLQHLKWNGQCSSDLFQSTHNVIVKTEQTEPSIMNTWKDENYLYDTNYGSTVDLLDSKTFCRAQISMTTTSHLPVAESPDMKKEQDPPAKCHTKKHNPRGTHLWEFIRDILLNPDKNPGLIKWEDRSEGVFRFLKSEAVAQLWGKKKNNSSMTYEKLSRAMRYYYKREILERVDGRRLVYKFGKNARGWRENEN
In short, it runs like this: (§1)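 Binding signal is given per hexamer as its read frequency for a factor divided by its frequency in the tag-only sample. GST-fused human transcription factors were expressed in yeast, captured on glutathione beads, barcoded with DNA and pooled with that sample, then incubated with 200 nmole of a 16-mer random double-stranded DNA library in Tris/NaCl/DTT/glycerol buffer for 30 min at room temperature. The pools were then washed, crosslinked, proximity-ligated, amplified by PCR and sequenced on an Illumina NextSeq500.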

Experiment [2] addresses SPIB (Homo sapiens, UniProt Q01892 1-262). An outline of the steps: as §1
Experiment [3] deals with T2, ETV2 (Homo sapiens, UniProt O00321 1-342).
T2 sequence: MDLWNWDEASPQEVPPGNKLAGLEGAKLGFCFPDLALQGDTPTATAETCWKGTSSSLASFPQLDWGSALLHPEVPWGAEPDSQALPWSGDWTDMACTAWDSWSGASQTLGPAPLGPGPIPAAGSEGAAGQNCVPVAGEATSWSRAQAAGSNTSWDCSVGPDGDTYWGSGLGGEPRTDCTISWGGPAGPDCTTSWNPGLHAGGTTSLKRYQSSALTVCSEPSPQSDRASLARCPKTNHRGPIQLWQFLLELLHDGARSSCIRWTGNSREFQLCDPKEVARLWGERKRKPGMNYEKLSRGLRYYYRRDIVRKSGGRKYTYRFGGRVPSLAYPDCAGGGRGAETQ
An outline of the steps:
as §1

For experiment [4], the target named is T3, ELF3 (Homo sapiens, UniProt P78545 1-371).
T3 sequence: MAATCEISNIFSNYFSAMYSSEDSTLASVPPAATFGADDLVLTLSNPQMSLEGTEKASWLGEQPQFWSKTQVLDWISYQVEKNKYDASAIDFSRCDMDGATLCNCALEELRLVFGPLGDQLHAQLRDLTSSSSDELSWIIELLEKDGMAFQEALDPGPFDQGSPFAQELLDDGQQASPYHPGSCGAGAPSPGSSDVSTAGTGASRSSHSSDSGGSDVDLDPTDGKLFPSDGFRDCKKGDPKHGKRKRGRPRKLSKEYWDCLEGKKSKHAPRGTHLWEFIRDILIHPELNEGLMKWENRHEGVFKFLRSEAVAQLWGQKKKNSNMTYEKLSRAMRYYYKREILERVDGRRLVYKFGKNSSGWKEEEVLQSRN
In short, it runs like this:
as §1

In experiment [5] the target is ETV1 (Homo sapiens, UniProt P50549 1-477). In short, it runs like this: as §1
ETV1, sequence (P50549 whole entry): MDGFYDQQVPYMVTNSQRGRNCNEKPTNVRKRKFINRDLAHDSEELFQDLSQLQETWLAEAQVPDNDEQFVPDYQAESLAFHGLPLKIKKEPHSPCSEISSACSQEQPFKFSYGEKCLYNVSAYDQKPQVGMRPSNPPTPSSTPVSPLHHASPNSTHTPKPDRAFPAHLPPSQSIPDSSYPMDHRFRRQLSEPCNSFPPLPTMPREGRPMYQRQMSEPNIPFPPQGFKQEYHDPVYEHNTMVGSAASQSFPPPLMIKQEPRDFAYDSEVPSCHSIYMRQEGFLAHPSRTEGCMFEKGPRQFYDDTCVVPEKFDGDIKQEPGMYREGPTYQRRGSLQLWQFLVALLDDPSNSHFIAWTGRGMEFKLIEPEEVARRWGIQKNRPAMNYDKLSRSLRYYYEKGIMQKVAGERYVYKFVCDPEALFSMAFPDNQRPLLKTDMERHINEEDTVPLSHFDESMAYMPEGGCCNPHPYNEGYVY
The target of experiment [6] is SPI1 (Homo sapiens, UniProt P17947 1-270). In short, it runs like this: as §1
For experiment [7], the target named is T4, ELK3 (Homo sapiens, UniProt P41970 1-407).
T4 sequence: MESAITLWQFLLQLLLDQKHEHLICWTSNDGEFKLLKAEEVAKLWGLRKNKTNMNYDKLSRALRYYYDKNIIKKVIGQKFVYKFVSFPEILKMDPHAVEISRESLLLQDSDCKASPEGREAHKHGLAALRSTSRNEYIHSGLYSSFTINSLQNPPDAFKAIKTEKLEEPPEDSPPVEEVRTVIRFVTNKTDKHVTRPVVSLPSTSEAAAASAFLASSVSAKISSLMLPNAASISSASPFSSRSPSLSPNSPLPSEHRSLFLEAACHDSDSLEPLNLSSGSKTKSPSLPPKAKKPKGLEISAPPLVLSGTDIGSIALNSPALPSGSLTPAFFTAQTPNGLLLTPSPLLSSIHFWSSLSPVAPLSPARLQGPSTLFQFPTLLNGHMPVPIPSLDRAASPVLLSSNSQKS
An outline of the steps:
as §1

The target of experiment [8] is CRX (Homo sapiens, UniProt O43186 1-299). An outline of the steps:
as §1

Experiment [9] deals with T5, ERG (Homo sapiens, UniProt P11308 1-479).
T5 sequence: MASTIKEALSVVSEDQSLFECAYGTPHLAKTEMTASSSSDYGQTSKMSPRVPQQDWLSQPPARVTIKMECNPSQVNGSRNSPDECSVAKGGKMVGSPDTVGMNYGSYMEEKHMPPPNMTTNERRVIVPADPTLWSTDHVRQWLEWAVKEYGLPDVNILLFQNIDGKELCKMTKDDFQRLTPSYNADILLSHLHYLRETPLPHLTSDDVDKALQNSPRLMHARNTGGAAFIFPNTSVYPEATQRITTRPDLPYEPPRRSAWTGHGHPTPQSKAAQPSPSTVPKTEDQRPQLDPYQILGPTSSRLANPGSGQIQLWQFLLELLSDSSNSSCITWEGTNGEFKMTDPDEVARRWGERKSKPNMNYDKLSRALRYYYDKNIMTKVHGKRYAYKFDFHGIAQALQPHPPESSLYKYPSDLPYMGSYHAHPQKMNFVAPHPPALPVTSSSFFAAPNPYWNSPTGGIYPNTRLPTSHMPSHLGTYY
An outline of the steps: as §1

In experiment [10] the target is T6, ETS2 (Homo sapiens, UniProt P15036 1-469).
T6 sequence: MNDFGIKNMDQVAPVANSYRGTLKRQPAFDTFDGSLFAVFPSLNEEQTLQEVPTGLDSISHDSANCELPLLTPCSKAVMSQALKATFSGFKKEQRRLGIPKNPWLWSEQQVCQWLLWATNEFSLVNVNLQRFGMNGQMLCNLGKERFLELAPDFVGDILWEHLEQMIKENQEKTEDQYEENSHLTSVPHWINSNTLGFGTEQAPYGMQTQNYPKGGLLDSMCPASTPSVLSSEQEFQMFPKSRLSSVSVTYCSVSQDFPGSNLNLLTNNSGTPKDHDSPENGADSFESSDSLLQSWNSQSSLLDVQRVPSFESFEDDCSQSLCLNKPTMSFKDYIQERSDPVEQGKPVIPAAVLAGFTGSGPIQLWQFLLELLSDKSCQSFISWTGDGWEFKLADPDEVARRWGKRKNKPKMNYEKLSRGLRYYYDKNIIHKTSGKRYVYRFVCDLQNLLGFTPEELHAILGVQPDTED
An outline of the steps:
as §1

SPIB, sequence (Q01892 whole entry): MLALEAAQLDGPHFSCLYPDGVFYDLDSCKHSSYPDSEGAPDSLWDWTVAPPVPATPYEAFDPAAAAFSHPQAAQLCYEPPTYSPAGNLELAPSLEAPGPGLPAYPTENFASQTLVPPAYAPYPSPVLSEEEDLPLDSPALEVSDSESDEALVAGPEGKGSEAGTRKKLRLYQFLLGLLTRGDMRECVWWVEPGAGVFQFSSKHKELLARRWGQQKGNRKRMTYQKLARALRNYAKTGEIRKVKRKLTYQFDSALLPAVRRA
CRX, sequence (O43186 whole entry): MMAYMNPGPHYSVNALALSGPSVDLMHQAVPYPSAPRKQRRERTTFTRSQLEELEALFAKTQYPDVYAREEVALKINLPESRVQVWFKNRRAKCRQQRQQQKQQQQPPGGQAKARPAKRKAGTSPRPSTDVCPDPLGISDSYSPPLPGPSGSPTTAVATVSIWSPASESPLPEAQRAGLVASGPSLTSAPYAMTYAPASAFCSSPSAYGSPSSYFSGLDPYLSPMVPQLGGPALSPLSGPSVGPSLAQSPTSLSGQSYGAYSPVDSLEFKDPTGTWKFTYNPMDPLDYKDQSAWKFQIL

As to CATCGT, the binding signal is 1 fold enrichment (6-mer frequency, TF over GST control) in experiment [1]; 1.05 fold enrichment (6-mer frequency, TF over GST control) in experiment [2]; 1.01 fold enrichment (6-mer frequency, TF over GST control) in experiment [3].

For the sequence GTCAAA, the binding signal in experiment [4] was 1 fold enrichment (6-mer frequency, TF over GST control); in experiment [5], 1 fold enrichment (6-mer frequency, TF over GST control).

Consider GTAGCC, for which the binding signal was 1.03 fold enrichment (6-mer frequency, TF over GST control) in experiment [6]; 1.06 fold enrichment (6-mer frequency, TF over GST control) in experiment [4]; 1 fold enrichment (6-mer frequency, TF over GST control) in experiment [5].

Regarding AGGCTA, the binding signal is 1.05 fold enrichment (6-mer frequency, TF over GST control) in experiment [7]; 1 fold enrichment (6-mer frequency, TF over GST control) in experiment [3]; 1.19 fold enrichment (6-mer frequency, TF over GST control) in [8].

With GGATGA, the binding signal in [9] was 1.01 fold enrichment (6-mer frequency, TF over GST control); in experiment [2] it was 1.06 fold enrichment (6-mer frequency, TF over GST control); in [5] it was 1.05 fold enrichment (6-mer frequency, TF over GST control); in experiment [10], 1.1 fold enrichment (6-mer frequency, TF over GST control).
